# According to paper PMC7862700, “An all-to-all approach to the identification of sequence-specific readers for epigenetic DNA modifications on cytosine”:
# Legend:
# Test in all cases: DAPPL (digital affinity profiling via proximity ligation, sequencing); 10 mM Tris-HCl pH 7.5, 50 mM NaCl, 1 mM DTT, 4% glycerol, room temperature, 30 min; GST-TFs on glutathione beads, 16-mer random dsDNA library, 0.1% formaldehyde crosslink after washing; high values mean tight binding
# [1] = biological target: T1, FLI1 (Homo sapiens, UniProt Q01543 1-452); conditions: protein: recombinant; tags: N-terminal GST; dsDNA, one strand shown
# T1 sequence: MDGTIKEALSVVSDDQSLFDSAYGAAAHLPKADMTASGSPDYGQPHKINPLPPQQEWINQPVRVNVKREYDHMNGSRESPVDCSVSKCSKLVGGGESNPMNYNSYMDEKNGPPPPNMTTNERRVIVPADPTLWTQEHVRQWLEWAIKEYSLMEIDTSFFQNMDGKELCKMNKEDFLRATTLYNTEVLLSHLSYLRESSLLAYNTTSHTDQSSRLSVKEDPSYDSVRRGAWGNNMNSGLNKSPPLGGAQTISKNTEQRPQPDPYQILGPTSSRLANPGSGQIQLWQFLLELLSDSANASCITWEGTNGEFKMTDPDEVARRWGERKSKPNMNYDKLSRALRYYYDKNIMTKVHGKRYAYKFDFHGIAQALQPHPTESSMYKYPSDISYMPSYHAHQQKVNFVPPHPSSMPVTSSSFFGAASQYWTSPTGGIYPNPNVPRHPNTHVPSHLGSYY
# Summary of the method: (§1)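 In yeast, human transcription factors were expressed with a GST fusion, then pulled down on glutathione beads and given DNA barcodes. Pooled with a tag-only sample, they were exposed to 200 nmole of a 16-mer random double-stranded DNA library (Tris/NaCl/DTT/glycerol buffer, room temperature, 30 min), washed, crosslinked with 0.1% formaldehyde, proximity-ligated using BsaI/T4 ligase for 1 h at 37 °C, PCR-amplified and read on an Illumina NextSeq500. Each hexamer's frequency of reads for a factor, divided by the matching frequency for the tag-only sample, gives the binding signal.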
# [2] = biological target: T2, ELK1 (Homo sapiens, UniProt P19419 1-428); conditions: protein: recombinant; tags: N-terminal GST; dsDNA, one strand shown
# T2 sequence: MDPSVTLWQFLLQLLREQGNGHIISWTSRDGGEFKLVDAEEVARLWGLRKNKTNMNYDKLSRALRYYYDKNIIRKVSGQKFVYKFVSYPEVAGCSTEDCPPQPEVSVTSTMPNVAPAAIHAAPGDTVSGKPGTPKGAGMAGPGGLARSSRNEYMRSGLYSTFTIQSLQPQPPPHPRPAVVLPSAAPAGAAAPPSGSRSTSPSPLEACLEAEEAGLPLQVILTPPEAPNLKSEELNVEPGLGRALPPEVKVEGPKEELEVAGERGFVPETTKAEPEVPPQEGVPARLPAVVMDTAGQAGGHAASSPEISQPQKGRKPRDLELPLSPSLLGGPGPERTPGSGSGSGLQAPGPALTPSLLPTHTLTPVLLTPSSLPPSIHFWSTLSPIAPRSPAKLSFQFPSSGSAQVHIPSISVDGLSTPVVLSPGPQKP
# Summary of the method: as §1
# [3] = biological target: T3, GABPA (Homo sapiens, UniProt Q06546 1-454); conditions: protein: recombinant; tags: N-terminal GST; dsDNA, one strand shown
# T3 sequence: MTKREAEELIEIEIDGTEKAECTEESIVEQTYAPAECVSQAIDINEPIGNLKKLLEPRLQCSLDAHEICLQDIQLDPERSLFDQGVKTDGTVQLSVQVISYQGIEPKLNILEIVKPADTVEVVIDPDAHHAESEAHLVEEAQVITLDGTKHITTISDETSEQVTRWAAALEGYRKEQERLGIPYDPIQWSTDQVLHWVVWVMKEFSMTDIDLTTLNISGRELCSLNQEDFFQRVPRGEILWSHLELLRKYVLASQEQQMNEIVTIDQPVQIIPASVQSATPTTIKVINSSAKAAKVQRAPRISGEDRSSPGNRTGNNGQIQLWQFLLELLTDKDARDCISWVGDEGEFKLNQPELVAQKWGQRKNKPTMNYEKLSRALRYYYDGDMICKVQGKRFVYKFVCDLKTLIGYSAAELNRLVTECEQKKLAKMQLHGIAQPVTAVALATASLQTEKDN
# Summary of the method: as §1
# [4] = biological target: T4, ERG (Homo sapiens, UniProt P11308 1-479); conditions: protein: recombinant; tags: N-terminal GST; dsDNA, one strand shown
# T4 sequence: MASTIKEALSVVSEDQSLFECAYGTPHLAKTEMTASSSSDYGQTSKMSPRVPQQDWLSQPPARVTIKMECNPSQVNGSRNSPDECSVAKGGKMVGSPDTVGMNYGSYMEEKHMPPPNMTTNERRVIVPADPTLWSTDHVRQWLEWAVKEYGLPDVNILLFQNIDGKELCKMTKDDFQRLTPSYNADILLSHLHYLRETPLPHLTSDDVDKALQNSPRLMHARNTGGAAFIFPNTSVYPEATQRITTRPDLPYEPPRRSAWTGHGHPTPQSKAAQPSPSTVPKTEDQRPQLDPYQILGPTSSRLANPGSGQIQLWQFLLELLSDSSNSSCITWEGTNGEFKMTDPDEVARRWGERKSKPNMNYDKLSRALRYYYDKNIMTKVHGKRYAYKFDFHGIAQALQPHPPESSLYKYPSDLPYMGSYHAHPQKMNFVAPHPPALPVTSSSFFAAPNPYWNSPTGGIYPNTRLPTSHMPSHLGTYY
# Summary of the method: as §1
# [5] = biological target: ELF1 (Homo sapiens, UniProt P32519 1-619); conditions: protein: recombinant; tags: N-terminal GST; dsDNA, one strand shown
# Summary of the method: as §1
# [6] = biological target: T5, EHF (Homo sapiens, UniProt Q9NZC4 1-300); conditions: protein: recombinant; tags: N-terminal GST; dsDNA, one strand shown
# T5 sequence: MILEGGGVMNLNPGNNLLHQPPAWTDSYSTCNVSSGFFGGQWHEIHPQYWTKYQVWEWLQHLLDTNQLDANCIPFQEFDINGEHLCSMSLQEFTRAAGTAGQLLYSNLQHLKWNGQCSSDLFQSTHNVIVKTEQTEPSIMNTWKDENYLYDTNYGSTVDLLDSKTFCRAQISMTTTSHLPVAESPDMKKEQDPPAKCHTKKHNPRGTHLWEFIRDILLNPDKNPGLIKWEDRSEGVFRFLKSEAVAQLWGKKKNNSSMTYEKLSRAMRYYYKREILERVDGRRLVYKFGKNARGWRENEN
# Summary of the method: as §1
# [7] = biological target: SPI1 (Homo sapiens, UniProt P17947 1-270); conditions: protein: recombinant; tags: N-terminal GST; dsDNA, one strand shown
# Summary of the method: as §1
# [8] = biological target: SPIB (Homo sapiens, UniProt Q01892 1-262); conditions: protein: recombinant; tags: N-terminal GST; dsDNA, one strand shown
# Summary of the method: as §1
# [9] = biological target: T6, ELK3 (Homo sapiens, UniProt P41970 1-407); conditions: protein: recombinant; tags: N-terminal GST; dsDNA, one strand shown
# T6 sequence: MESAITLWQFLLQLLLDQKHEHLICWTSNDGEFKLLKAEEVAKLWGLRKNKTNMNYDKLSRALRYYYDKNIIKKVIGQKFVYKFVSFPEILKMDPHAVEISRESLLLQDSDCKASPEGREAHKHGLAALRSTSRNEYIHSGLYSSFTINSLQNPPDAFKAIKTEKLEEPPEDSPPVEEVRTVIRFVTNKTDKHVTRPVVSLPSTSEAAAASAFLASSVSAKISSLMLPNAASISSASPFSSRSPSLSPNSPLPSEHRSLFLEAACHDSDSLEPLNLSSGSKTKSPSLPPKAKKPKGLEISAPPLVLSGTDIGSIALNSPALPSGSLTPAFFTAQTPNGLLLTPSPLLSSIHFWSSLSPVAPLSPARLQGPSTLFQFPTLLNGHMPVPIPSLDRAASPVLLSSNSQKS
# Summary of the method: as §1
# [10] = biological target: T7, FEV (Homo sapiens, UniProt Q99581 1-238); conditions: protein: recombinant; tags: N-terminal GST; dsDNA, one strand shown
# T7 sequence: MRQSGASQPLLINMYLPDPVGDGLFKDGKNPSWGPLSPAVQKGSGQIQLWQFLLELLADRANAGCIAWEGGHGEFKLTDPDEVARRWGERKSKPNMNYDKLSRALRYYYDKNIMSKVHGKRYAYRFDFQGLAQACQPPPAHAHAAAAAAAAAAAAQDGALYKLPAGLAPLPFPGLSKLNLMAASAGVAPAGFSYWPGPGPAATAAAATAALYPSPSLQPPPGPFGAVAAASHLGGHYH
# Summary of the method: as §1
# [11] = biological target: ETV5 (Homo sapiens, UniProt P41161 1-510); conditions: protein: recombinant; tags: N-terminal GST; dsDNA, one strand shown
# Summary of the method: as §1
# [12] = biological target: HSF1 (Homo sapiens, UniProt Q00613 1-529); conditions: protein: recombinant; tags: N-terminal GST; chain copies: 3; dsDNA, one strand shown
# Summary of the method: as §1
# [13] = biological target: T8, SPIC (Homo sapiens, UniProt Q8N5J4 1-248); conditions: protein: recombinant; tags: N-terminal GST; dsDNA, one strand shown
# T8 sequence: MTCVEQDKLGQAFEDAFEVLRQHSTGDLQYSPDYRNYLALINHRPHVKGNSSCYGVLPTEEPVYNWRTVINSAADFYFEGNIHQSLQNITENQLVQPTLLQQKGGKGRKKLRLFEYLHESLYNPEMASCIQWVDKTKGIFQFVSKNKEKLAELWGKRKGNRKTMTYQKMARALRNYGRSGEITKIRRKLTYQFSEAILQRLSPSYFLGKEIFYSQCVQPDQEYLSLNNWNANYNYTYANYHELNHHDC
# Summary of the method: as §1
# [14] = biological target: ELF4 (Homo sapiens, UniProt Q99607 1-663); conditions: protein: recombinant; tags: N-terminal GST; dsDNA, one strand shown
# Summary of the method: as §1
# [15] = biological target: T9, ELK4 (Homo sapiens, UniProt P28324-2 1-405); conditions: protein: recombinant; tags: N-terminal GST; dsDNA, one strand shown
# T9 sequence: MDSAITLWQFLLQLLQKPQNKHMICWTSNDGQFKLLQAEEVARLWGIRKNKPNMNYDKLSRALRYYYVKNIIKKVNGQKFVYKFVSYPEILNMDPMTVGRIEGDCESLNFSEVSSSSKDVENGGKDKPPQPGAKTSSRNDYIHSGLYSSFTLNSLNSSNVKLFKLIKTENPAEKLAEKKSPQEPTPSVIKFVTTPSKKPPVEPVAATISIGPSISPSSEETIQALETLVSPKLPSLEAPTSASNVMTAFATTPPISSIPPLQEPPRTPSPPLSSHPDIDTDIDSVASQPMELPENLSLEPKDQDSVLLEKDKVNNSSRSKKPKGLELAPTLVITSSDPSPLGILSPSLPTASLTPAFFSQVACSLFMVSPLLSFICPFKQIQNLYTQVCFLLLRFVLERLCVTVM
# Summary of the method: as §1
# [16] = biological target: T10, ETV2 (Homo sapiens, UniProt O00321 1-342); conditions: protein: recombinant; tags: N-terminal GST; dsDNA, one strand shown
# T10 sequence: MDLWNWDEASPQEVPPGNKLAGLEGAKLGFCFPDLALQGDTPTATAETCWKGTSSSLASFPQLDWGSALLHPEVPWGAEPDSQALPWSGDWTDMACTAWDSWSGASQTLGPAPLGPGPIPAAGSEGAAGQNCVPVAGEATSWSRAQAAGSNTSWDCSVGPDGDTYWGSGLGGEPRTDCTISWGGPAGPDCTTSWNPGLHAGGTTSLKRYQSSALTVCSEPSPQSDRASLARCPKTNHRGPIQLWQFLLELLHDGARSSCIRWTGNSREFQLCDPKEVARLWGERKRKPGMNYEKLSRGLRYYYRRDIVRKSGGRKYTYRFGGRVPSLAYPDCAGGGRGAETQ
# Summary of the method: as §1
# [17] = biological target: T11, ELF3 (Homo sapiens, UniProt P78545 1-371); conditions: protein: recombinant; tags: N-terminal GST; dsDNA, one strand shown
# T11 sequence: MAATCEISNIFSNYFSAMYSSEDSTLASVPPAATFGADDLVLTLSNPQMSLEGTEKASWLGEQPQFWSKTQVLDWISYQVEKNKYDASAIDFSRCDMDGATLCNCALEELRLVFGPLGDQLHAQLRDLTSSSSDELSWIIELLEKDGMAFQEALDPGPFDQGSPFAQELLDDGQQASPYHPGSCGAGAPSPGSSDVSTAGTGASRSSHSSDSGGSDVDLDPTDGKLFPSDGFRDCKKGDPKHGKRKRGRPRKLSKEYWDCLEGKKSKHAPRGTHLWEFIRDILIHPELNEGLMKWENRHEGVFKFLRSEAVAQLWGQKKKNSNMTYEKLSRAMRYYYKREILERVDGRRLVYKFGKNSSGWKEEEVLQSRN
# Summary of the method: as §1
# [18] = biological target: CRX (Homo sapiens, UniProt O43186 1-299); conditions: protein: recombinant; tags: N-terminal GST; dsDNA, one strand shown
# Summary of the method: as §1
# [19] = biological target: ETV1 (Homo sapiens, UniProt P50549 1-477); conditions: protein: recombinant; tags: N-terminal GST; dsDNA, one strand shown
# Summary of the method: as §1
# CRX, sequence (O43186 whole entry): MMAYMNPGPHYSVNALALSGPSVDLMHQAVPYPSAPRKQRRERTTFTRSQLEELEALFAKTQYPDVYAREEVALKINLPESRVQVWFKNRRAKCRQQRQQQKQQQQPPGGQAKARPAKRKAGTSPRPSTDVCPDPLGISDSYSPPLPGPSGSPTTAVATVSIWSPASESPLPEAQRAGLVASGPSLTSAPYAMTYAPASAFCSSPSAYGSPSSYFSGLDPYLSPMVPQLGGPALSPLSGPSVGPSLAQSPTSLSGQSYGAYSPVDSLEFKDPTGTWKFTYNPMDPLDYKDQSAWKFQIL
# HSF1, sequence (Q00613 whole entry): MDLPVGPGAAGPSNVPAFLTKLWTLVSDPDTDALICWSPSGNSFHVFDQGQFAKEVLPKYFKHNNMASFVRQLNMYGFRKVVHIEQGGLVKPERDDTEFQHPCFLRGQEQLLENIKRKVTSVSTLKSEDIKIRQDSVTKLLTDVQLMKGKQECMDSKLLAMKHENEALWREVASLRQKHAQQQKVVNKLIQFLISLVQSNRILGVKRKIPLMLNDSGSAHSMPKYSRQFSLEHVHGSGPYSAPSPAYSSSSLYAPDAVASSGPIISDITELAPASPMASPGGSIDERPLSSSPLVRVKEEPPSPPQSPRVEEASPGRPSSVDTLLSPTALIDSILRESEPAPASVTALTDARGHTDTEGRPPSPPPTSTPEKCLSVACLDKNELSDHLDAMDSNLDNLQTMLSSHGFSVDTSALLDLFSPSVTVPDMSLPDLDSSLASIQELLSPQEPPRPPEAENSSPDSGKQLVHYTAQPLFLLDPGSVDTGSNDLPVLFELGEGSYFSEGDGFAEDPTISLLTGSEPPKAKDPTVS
# ETV5, sequence (P41161 whole entry): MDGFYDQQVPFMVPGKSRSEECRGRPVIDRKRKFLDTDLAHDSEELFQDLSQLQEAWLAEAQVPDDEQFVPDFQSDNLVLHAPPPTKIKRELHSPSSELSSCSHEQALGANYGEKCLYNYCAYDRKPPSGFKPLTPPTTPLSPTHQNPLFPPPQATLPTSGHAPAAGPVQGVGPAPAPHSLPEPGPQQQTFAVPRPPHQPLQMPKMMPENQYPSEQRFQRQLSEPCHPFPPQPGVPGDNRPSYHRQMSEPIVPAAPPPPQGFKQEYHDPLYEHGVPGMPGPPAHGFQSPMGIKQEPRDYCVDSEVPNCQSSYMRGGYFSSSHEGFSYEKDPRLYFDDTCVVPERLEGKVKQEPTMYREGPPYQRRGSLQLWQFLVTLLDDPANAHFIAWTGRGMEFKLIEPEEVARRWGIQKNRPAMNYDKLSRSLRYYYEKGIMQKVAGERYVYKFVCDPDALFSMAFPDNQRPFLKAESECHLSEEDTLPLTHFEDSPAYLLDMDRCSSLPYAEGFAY
# ELF1, sequence (P32519 whole entry): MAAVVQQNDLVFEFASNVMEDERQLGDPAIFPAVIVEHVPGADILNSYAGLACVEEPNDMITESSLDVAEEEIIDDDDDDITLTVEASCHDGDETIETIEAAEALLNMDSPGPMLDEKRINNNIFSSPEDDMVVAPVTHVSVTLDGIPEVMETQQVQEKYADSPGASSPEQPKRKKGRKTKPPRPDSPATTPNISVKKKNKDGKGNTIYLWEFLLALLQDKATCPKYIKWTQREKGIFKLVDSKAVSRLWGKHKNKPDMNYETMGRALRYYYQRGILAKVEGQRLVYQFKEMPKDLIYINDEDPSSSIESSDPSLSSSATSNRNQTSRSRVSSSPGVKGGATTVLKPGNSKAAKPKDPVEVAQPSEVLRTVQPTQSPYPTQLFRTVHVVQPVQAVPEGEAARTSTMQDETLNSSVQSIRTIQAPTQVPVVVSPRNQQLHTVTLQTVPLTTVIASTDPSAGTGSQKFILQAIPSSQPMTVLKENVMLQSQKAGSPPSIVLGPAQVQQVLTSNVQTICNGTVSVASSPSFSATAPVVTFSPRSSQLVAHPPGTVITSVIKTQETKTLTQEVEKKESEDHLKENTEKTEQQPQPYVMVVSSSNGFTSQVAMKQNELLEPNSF
# ELF4, sequence (Q99607 whole entry): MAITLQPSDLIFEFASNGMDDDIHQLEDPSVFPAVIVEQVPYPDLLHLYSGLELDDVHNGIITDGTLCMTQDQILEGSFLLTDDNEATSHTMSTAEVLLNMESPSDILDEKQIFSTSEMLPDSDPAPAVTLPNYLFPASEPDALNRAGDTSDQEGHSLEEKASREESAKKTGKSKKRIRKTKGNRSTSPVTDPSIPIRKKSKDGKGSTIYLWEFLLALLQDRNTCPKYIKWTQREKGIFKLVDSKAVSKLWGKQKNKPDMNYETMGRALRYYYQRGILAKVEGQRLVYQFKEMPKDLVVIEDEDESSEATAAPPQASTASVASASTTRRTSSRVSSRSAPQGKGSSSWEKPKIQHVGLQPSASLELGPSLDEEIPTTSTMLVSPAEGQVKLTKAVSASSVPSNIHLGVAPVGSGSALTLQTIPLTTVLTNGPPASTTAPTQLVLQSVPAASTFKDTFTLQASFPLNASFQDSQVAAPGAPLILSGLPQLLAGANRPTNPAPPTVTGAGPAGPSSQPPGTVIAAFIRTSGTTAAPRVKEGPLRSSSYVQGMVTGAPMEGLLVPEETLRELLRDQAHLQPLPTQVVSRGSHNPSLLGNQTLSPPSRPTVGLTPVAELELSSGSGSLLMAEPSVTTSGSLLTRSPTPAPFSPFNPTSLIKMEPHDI
# SPIB, sequence (Q01892 whole entry): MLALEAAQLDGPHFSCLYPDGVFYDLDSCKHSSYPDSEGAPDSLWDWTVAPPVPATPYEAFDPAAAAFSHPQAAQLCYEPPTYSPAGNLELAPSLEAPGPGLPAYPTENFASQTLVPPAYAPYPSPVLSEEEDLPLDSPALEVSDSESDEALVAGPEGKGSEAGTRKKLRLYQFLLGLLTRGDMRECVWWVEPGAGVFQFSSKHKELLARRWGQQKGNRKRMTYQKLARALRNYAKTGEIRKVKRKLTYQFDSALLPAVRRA
# ETV1, sequence (P50549 whole entry): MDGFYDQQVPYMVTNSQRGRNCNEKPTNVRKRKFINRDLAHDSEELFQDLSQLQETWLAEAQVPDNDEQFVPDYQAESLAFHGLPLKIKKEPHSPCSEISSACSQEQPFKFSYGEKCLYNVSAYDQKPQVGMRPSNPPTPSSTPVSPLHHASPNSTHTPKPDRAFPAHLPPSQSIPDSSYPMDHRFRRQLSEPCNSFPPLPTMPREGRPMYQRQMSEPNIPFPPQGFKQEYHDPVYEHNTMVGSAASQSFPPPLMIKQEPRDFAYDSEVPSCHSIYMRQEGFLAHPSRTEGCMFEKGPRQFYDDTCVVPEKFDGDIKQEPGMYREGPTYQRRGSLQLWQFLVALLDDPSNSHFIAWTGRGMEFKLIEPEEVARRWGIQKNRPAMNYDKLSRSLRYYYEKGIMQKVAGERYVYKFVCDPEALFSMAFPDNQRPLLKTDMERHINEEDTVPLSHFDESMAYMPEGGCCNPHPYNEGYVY
sequence,measurement,setting,value
AGCAAT,binding signal,[1],"1.07 fold enrichment (6-mer frequency, TF over GST control)"
same,binding signal,[2],"1.15 fold enrichment (6-mer frequency, TF over GST control)"
same,binding signal,[3],"1.09 fold enrichment (6-mer frequency, TF over GST control)"
same,binding signal,[4],"1.11 fold enrichment (6-mer frequency, TF over GST control)"
same,binding signal,[5],"1.18 fold enrichment (6-mer frequency, TF over GST control)"
same,binding signal,[6],"1.1 fold enrichment (6-mer frequency, TF over GST control)"
same,binding signal,[7],"1.1 fold enrichment (6-mer frequency, TF over GST control)"
same,binding signal,[8],"1.18 fold enrichment (6-mer frequency, TF over GST control)"
same,binding signal,[9],"1.05 fold enrichment (6-mer frequency, TF over GST control)"
same,binding signal,[10],"1.08 fold enrichment (6-mer frequency, TF over GST control)"
same,binding signal,[11],"1.14 fold enrichment (6-mer frequency, TF over GST control)"
same,binding signal,[12],"1.1 fold enrichment (6-mer frequency, TF over GST control)"
same,binding signal,[13],"1.05 fold enrichment (6-mer frequency, TF over GST control)"
same,binding signal,[14],"1.2 fold enrichment (6-mer frequency, TF over GST control)"
same,binding signal,[15],"1.14 fold enrichment (6-mer frequency, TF over GST control)"
same,binding signal,[16],"1.14 fold enrichment (6-mer frequency, TF over GST control)"
same,binding signal,[17],"1.13 fold enrichment (6-mer frequency, TF over GST control)"
same,binding signal,[18],"1.06 fold enrichment (6-mer frequency, TF over GST control)"
same,binding signal,[19],"1.09 fold enrichment (6-mer frequency, TF over GST control)"
